Results published in the supplement of paper PMC12819154, “High-throughput peptide-centric local stability assay extends protein–ligand identification to membrane proteins, tissues and bacteria” (Nature Structural & Molecular Biology, 2025).

Target: T1, UniProt P76038
T1 sequence (whole entry): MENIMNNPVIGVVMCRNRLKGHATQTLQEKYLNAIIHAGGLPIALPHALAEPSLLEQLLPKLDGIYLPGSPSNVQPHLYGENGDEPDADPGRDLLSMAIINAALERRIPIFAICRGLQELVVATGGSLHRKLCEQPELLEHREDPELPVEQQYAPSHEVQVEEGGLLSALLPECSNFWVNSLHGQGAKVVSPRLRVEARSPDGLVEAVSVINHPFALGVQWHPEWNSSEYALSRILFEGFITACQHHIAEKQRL
Assay: log2 fold change of tryptic peptide abundance, ligand vs vehicle (limited proteolysis) (log2 ratio); higher = more trypsin-susceptible (destabilized)
Conditions: peptide sequence: GLQELVVATGGSLHRK; peptide start residue: 116; ligand concentration: 5 mM; sample: E. coli desalted lysate; replicate design: treated before aliquoting
Experimental: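 HT-PELSA: desalted E. coli K-12 BW25113 lysate (with 12 mM MgCl2) incubated with 5 mM ATP (pH 7) or water for 30 min at 25 C, then a 4 min trypsin pulse at 22 C. Peptides were quantified by DIA-MS (4 replicates). Value is the peptide log2 fold change (treated/control); negative = stabilized. Scale: negative = ligand-stabilized region.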
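Further: lysate desalted by size exclusion to strip endogenous ATP, peptide intensities built from DIA-NN precursor signals, and peptides missing any value discarded before comparison.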

| SMILES | log2 fold change |
| --- | --- |
| Nc1ncnc2c1ncn2[C@@H]1O[C@H](COP(=O)(O)OP(=O)(O)OP(=O)(O)O)[C@@H](O)[C@H]1O [adenosine 5'-triphosphate] | 1.55 |
